Measurements from the supplement of paper PMC10412459.

System: K562 SF3B1 K700E vs K562 SF3B1 WT
Assay: surviving fraction ratio K562 SF3B1 K700E / K562 SF3B1 WT (each relative to DMSO); higher = less selective killing of SF3B1 K700E cells
Details: 5 days
Procedure: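 Drug-sensitivity screen of an in-house 80-compound library in isogenic K562 SF3B1 K700E versus SF3B1 WT cells. 250 cells/well in 384-well plates were exposed 24 h after seeding to 0.5-1000 nM compound for 5 days, and viability was read by CellTiter-Glo. Surviving fraction is relative to DMSO, and the value is the ratio of surviving fraction in K700E to WT cells; the paper calls ratio <0.6 with P<0.01 selective.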

C[C@]12O[C@H](C[C@]1(O)CO)n1c3ccccc3c3c4c(c5c6ccccc6n2c5c31)CNC4=O [lestaurtinib]
surviving fraction ratio K562 SF3B1 K700E / K562 SF3B1 WT (0.1nM): 0.691 | surviving fraction ratio K562 SF3B1 K700E / K562 SF3B1 WT (0.2nM): 0.885 | surviving fraction ratio K562 SF3B1 K700E / K562 SF3B1 WT (1nM): 0.8 | surviving fraction ratio K562 SF3B1 K700E / K562 SF3B1 WT (2nM): 0.895 | surviving fraction ratio K562 SF3B1 K700E / K562 SF3B1 WT (10nM): 0.877 | surviving fraction ratio K562 SF3B1 K700E / K562 SF3B1 WT (20nM): 0.855 | surviving fraction ratio K562 SF3B1 K700E / K562 SF3B1 WT (100nM): 0.823 | surviving fraction ratio K562 SF3B1 K700E / K562 SF3B1 WT (200nM): 0.907

CCC1=C[C@@H]2CN(C1)Cc1c([nH]c3ccccc13)[C@@](C(=O)OC)(c1cc3c(cc1OC)N(C)[C@H]1[C@@](O)(C(=O)OC)[C@H](OC(C)=O)[C@]4(CC)C=CCN5CC[C@]31[C@@H]54)C2 [vinorelbine]
surviving fraction ratio K562 SF3B1 K700E / K562 SF3B1 WT (0.5nM): 1.02 | surviving fraction ratio K562 SF3B1 K700E / K562 SF3B1 WT (1nM): 0.921 | surviving fraction ratio K562 SF3B1 K700E / K562 SF3B1 WT (5nM): 0.475 | surviving fraction ratio K562 SF3B1 K700E / K562 SF3B1 WT (10nM): 0.385 | surviving fraction ratio K562 SF3B1 K700E / K562 SF3B1 WT (50nM): 1.53 | surviving fraction ratio K562 SF3B1 K700E / K562 SF3B1 WT (100nM): 1.9 | surviving fraction ratio K562 SF3B1 K700E / K562 SF3B1 WT (500nM): 1.97 | surviving fraction ratio K562 SF3B1 K700E / K562 SF3B1 WT (1000nM): 1.89

C[C@@H]1CN(CC(=O)Nc2ccc3c(c2)Cc2cccc(-c4cc(=O)cc(N5CCOCC5)o4)c2S3)C[C@H](C)O1
surviving fraction ratio K562 SF3B1 K700E / K562 SF3B1 WT (0.5nM): 0.976 | surviving fraction ratio K562 SF3B1 K700E / K562 SF3B1 WT (1nM): 1.04 | surviving fraction ratio K562 SF3B1 K700E / K562 SF3B1 WT (5nM): 0.887 | surviving fraction ratio K562 SF3B1 K700E / K562 SF3B1 WT (10nM): 0.896 | surviving fraction ratio K562 SF3B1 K700E / K562 SF3B1 WT (50nM): 1.08 | surviving fraction ratio K562 SF3B1 K700E / K562 SF3B1 WT (100nM): 0.96 | surviving fraction ratio K562 SF3B1 K700E / K562 SF3B1 WT (500nM): 0.878 | surviving fraction ratio K562 SF3B1 K700E / K562 SF3B1 WT (1000nM): 0.865

CS(=O)(=O)CCNCc1ccc(-c2ccc3ncnc(Nc4ccc(OCc5cccc(F)c5)c(Cl)c4)c3c2)o1 [lapatinib]
surviving fraction ratio K562 SF3B1 K700E / K562 SF3B1 WT (0.5nM): 0.726 | surviving fraction ratio K562 SF3B1 K700E / K562 SF3B1 WT (1nM): 0.755 | surviving fraction ratio K562 SF3B1 K700E / K562 SF3B1 WT (5nM): 0.828 | surviving fraction ratio K562 SF3B1 K700E / K562 SF3B1 WT (10nM): 0.669 | surviving fraction ratio K562 SF3B1 K700E / K562 SF3B1 WT (50nM): 0.99 | surviving fraction ratio K562 SF3B1 K700E / K562 SF3B1 WT (100nM): 0.906 | surviving fraction ratio K562 SF3B1 K700E / K562 SF3B1 WT (500nM): 0.898 | surviving fraction ratio K562 SF3B1 K700E / K562 SF3B1 WT (1000nM): 0.665

CC(=O)NCC(=O)N1[C@@H]2CC[C@H]1c1ccc(Nc3ncc(C(F)(F)F)c(NC4CCC4)n3)cc12
surviving fraction ratio K562 SF3B1 K700E / K562 SF3B1 WT (0.5nM): 0.948 | surviving fraction ratio K562 SF3B1 K700E / K562 SF3B1 WT (1nM): 1.01 | surviving fraction ratio K562 SF3B1 K700E / K562 SF3B1 WT (5nM): 0.872 | surviving fraction ratio K562 SF3B1 K700E / K562 SF3B1 WT (10nM): 0.883 | surviving fraction ratio K562 SF3B1 K700E / K562 SF3B1 WT (50nM): 0.549 | surviving fraction ratio K562 SF3B1 K700E / K562 SF3B1 WT (100nM): 1.05 | surviving fraction ratio K562 SF3B1 K700E / K562 SF3B1 WT (500nM): 1.18 | surviving fraction ratio K562 SF3B1 K700E / K562 SF3B1 WT (1000nM): 1.64

CCCCCCCCCCCCCCCC(=O)Nc1ccn([C@@H]2O[C@H](CO)[C@@H](O)[C@@H]2C#N)c(=O)n1 [sapacitabine]
surviving fraction ratio K562 SF3B1 K700E / K562 SF3B1 WT (1nM): 0.911 | surviving fraction ratio K562 SF3B1 K700E / K562 SF3B1 WT (10nM): 1.11 | surviving fraction ratio K562 SF3B1 K700E / K562 SF3B1 WT (100nM): 0.745 | surviving fraction ratio K562 SF3B1 K700E / K562 SF3B1 WT (1000nM): 1.78
